# The list is not random: actives were taken first. Their share in the collection is about 0.98%.
# Cardiac RTF inh: cardiac RTF calcium desensitization | P19429+P45379 | IANBD-labeled cardiac RTF, Ca2+ fluorescence | inhibition, % at 7.15 µM | 340,000 tested, 0.12% active | AID 493244;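 active = inhibition above the mean inhibition of all tested compounds plus 3 SD, cut at about 17% in these data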;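 note: assay run at fixed EC70 calcium of 1.6 mM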
# LANA DNA inh: blocks KSHV LANA C-terminal domain binding to DNA; MBP-C-LANA/FAM-LBS DNA binding, fluorescence polarization; 340,000 tested, 0.078% active; inhibition, % at 9 µM;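 active = highest replicate inhibition at or above 60% at 9 µM, even if other replicates fall short; inactive = all replicates below 60% inhibition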;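 note: 0% = neutral control wells and 100% = 4 µM acridine orange control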
# Keap1-Nrf2 PPI: disrupts human Keap1 binding to Nrf2 peptide; 340,000 tested, 0.15% active; Keap1 Kelch-Nrf2 peptide fluorescence polarization, 1536-well; AID 504523; inhibition, % at 9.4 µM; in the data active = inhibition above about 12%;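 note: human Keap1 Kelch domain with fluorescein labeled Nrf2 9mer peptide probe; 0% = neutral control wells and 100% = peptide positive control; higher means more block of Keap1 binding to Nrf2 peptide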
# Target sequence (Q14145 whole entry, looked up, the tested form may be a part): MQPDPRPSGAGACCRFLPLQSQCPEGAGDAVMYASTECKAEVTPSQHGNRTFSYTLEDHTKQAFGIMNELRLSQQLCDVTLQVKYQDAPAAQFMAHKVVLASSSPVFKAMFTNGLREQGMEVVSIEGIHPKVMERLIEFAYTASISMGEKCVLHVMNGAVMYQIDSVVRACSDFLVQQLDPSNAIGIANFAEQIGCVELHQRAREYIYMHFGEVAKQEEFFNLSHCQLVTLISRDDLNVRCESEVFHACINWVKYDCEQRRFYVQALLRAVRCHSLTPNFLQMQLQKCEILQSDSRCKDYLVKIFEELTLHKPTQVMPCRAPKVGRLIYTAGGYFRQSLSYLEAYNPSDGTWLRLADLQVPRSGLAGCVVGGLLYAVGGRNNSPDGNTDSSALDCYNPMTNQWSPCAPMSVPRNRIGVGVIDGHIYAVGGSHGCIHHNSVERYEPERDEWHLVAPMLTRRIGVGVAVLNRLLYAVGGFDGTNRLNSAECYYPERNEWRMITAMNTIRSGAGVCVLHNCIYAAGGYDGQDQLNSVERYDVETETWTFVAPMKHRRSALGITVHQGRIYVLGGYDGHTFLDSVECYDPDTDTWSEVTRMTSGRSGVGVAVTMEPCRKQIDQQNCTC
# LANA-H2A inh: blocks KSHV LANA binding to histone H2A/H2B; inhibition, % (test concentration not listed); AID 2629; Q9QR71; 320,000 tested, 0.6% active; cell-free LANA-H2A/H2B peptide, fluorescence polarization; in the data active = inhibition mostly above about 10%, no sharp cut-off; inactive = mostly below about 6.7%
# RTF Ca sens act: cardiac RTF calcium sensitization. P19429+P45379. IANBD-labeled TnC RTF fluorescence at EC20 calcium; 0% EC20 calcium, 100% full calcium. activation, % at 7.2 µM. 340,000 tested, 0.24% active. AID 493008;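 active = activation above the mean over all tested compounds plus 3 SD, cut at about 30% in these data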;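 note: rise in fluorescence read as greater calcium sensitivity of cardiac thin filaments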
# * marks the source's active call; other numbers are inactive results; . = no result given; + = active, no number.
SMILES,Cardiac RTF inh,LANA DNA inh,Keap1-Nrf2 PPI,LANA-H2A inh,RTF Ca sens act
COc1ccc2c(/C=C/c3cc[n+](C)cc3)c[nH]c2c1,-16.7,-16.8,-12.8,4.2,7.7
COC(=O)c1ccc(COC(=O)c2cc3ccccc3oc2=O)cc1,3.0,0.5,-3.0,1.7,-6.4
Cc1cc(C)cc(NC(=S)N2CCN(c3ccccn3)CC2)c1,-3.6,-3.3,-0.8,-1.8,-0.4
CN(C)C=Nc1c(Br)cc(Br)c2nonc12,-56.1,-7.9,-40.5,-10.2,32.1*
COc1ccc(/C=C2\C(=O)NCC(=O)N2C)cc1,-6.9,-0.2,-1.0,13.9*,5.2
Cc1ccc(F)cc1NC(=O)CSc1nnc(CNC(=O)c2ccco2)n1C,-3.5,1.7,-0.4,-0.8,-3.0
Cc1sccc1C1C(C#N)=C(N)SC(N)=C1C#N,.,.,.,-2.0,.
COc1ccc(Cl)cc1NC(=O)NC1CCCCC1,-1.8,0.0,-4.3,20.6*,8.6
O=C(CN(Cc1ccccc1)S(=O)(=O)c1ccc(Br)cc1)NCC1CCCO1 (configuration not stated),-5.3,1.3,-7.9,2.5,-1.9
Cc1cc(OCC(=O)NC2CCN(Cc3ccccc3)CC2)c2c(C)cc(=O)oc2c1,-5.7,9.6,-2.4,6.5,-3.1
CN1C(=O)NC(c2cccc(F)c2)C2=C1CC(C)(C)CC2=O (configuration not stated),-9.4,-0.8,0.7,-0.3,-4.0
NC(=NCCc1c[nH]c2ccccc12)NC(=O)c1ccc(Cl)cc1,-2.9,81.1*,2.8,1.4,5.0
CC1CCN(S(=O)(=O)c2ccc(NC(=O)Cc3ccc(S(=O)(=O)N4CCOCC4)s3)cc2)CC1,1.1,-1.0,-6.7,+,-2.6
CN1C(=O)/C(=C\c2ccc(N(C)C)cc2)OC1=S,-131.8,-2.2,-17.6,-9.0,45.7*
O=C(Cc1ccc(F)cc1)Nc1cccc(-c2cn3c(n2)SCC3)c1,-2.8,-0.2,-0.9,+,6.7
O=C(NCCc1ccccc1)C1CCN(c2nc3ccccc3o2)CC1,1.7,1.4,1.3,14.3*,1.3
Cc1cc2nc(/C(C#N)=C\c3ccc(-c4ccccc4C(=O)O)o3)[nH]c2cc1C,-43.5,-12.1,-12.9,-7.4,52.5*
C/C(=N\Nc1nncc2ccccc12)c1ccc(O)cc1,1.8,-1.0,2.8,12.2*,-1.5
COc1ccc(CNC(=O)CN2C(=O)c3ccccc3C2=O)cc1,-8.0,3.5,2.3,1.5,2.4
CCN1/C(=C\C=C(C(C)=O)C(C)=O)Sc2ccccc21,-93.6,-19.9,-110.2,-70.2,78.5*
CC(=O)Nc1cccc(C2=CC(c3ccco3)n3ncnc3N2)c1 (configuration not stated),.,.,.,29.7*,.
CCCCN(C(=O)C1CC(=O)N(c2ccc3c(c2)OCCO3)C1)c1c(N)n(CCCC)c(=O)[nH]c1=O (configuration not stated),1.2,2.0,-0.9,25.4*,4.6
CCCCN1C(=O)C2(OCCCO2)c2cccc(C)c21,-12.3,-4.7,-2.2,18.3*,1.8
COc1ccc2c(c1)c(=O)oc1cc3occ(C(C)(C)C)c3cc12,3.0,0.5,0.9,12.1*,-0.3
Cc1nc2cc(N3CCOCC3)c(NC(=O)C3CC3)cc2c(=O)n1Cc1ccccc1,6.1,-0.4,-0.8,56.1*,2.1
SMILES,Cardiac RTF inh,LANA DNA inh,Keap1-Nrf2 PPI,LANA-H2A inh,RTF Ca sens act
CN1C(=O)/C(=C\c2ccco2)N=C1c1ccc(Cl)cc1Cl,-0.6,-0.3,-0.9,-0.3,1.3
Cc1csc2nc(SCC(=O)Nc3ccccc3F)[nH]c(=O)c12,-0.7,-0.2,-3.0,28.3*,1.4
CC(OC(=O)c1cc2ccccc2cc1O)C(=O)Nc1ccc(S(N)(=O)=O)cc1 (configuration not stated),-7.6,0.1,1.7,-4.3,4.8
COc1ccc(Cl)cc1C(=O)NNC(=O)c1cccc([N+](=O)[O-])c1,-1.2,1.4,-2.0,156.1*,-1.6
Cc1noc(C)c1-c1nc(CSc2ccccc2)no1,-2.6,90.5*,-2.3,2.3,0.5
O=C(CSCc1ccc(F)cc1)NCc1cccs1,4.9,8.4,5.7,.,-4.1
COCc1ccc(C(=O)N2CCCC(Nc3ccc(F)c(F)c3)C2)s1 (configuration not stated),-0.7,-0.7,-2.8,95.3*,-3.2
NNc1ccc(Cl)c(C(=O)O)c1,-4.3,0.5,-2.1,63.1*,-4.1
Cc1ccc(CNC(=O)C2CCC(=O)N2Cc2ccc(F)cc2)cc1 (configuration not stated),-5.5,-1.5,0.8,-3.3,-2.6
COc1ccc(NS(=O)(=O)c2ccc(C)c(C(=O)NCC(c3ccco3)N3CCCCC3)c2)cc1 (configuration not stated),-5.5,.,.,0.0,-12.1
CSc1ncc(C(=O)Nc2ccc(Br)cn2)c(C)n1,-11.8,5.8,-2.3,2.4,7.7
COc1ccc(N2CC(C(=O)Nc3nnc(SCC(=O)NCC4CCCO4)s3)CC2=O)cc1 (configuration not stated),0.1,0.7,-9.6,34.4*,-3.4
COc1ccc(CC(=O)N2CCN(c3ccccc3)CC2)cc1,-5.5,-0.8,-4.8,0.3,-2.2
O=C(COc1ccccc1)NCC(=O)N/N=C/c1cccs1,-3.8,-2.5,-5.6,55.4*,4.6
CCOc1c(Cl)cc(C2NC(=O)NC(C)=C2C(=O)NCc2ccccc2)cc1OC (configuration not stated),-10.4,-0.8,-2.4,1.7,4.3
COCCN(C(=O)/C=C/c1ccccc1)c1nnc(-c2cccnc2)s1,-3.1,-3.3,-0.6,56.1*,4.9
Nc1c(-c2ccc(Cl)cc2)cnc2c(-c3ccccc3)cnn12,-2.4,2.2,2.1,-1.5,-0.3
O=C(CSc1nnnn1-c1ccccc1)Nc1ccc(N2CCOCC2)c(Cl)c1,3.2,0.4,0.6,-1.9,-2.5
